Rows were chosen to be rich in hits. Some 7.5% of all compounds tested hit in one or more screens of this group.
HCV inhibitor = HCV inhibition. Huh7.5.1 HCVcc-Cre infection, luciferase reporter, 44 h. Potency, µM (highest dose often 41.8 µM), for the others: at the top dose activity change, negative = inhibition, most hits filed as inhibitors. 340,000 compounds, 3.4% hits; further: potency means the concentration at half of the fitted maximal effect
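1,000 cells/well; 4 h culture; + compound; + HCVcc-Cre (~0.5 moi); 44 h; luciferase substrate, RT 15 min; read 15 sec.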
VACV Venus inh = vaccinia inhibition (Venus reporter). Vaccinia virus Venus reporter expression, fluorescence. Potency, µM (titrated, usually from 36.5 µM), for the others: top-dose activity change, negative = inhibition, most hits filed as inhibitors. 330,000 compounds, 0.46% hits. AID 720580; calls by dose curve; tested in A549 cells; further: potency means the concentration at half of the fitted maximal effect; nearly all actives have a fitted effect of over 30% in size
Giardia FBPA inh = blocks Giardia fructose-bisphosphate aldolase activity; A8B2U2; purified Giardia FBPA; Potency, µM (titrated, usually from 59.6 µM), for inactives: at the top dose activity, negative = inhibition, actives largely listed as inhibitors; 290,000 compounds, 0.71% hits; further: potency means the concentration at half of the fitted maximal effect; nearly all actives have a fitted effect of over 55% in size
Target sequence (A8B2U2 whole entry, looked up): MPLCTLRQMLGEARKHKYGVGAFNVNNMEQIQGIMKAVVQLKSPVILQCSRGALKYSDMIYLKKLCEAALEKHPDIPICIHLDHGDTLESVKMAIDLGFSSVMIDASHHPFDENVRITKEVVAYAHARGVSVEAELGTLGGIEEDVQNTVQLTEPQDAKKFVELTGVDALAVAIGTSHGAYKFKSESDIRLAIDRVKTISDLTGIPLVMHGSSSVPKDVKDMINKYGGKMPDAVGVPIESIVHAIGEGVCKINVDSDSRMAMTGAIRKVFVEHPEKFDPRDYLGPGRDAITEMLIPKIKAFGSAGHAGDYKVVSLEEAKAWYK
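Giardia FBPA (40 nM reagent) was preincubated 10 min at RT with compound (up to 57.5 uM final), then substrate plus GAPDH/TPI/NAD/arsenate coupling system with diaphorase/resazurin was added; resorufin fluorescence (525/598 nm) was read after 20 min.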
HCMV inh = inhibitors of human cytomegalovirus; 410,000 compounds, 4.5% hits; activity change, negative = inhibition, % at 57.5 µM; HFF cells, HCMV-luciferase reporter, 72 h; hits give low values; in the data active means activity change below about -60%; inconclusive means no clear call, values can overlap the other calls; inactive means above about -39%
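Cell-based, HFFs, 1000 cells/well, 16 h 37C; cpds in DMSO + HCMV-luc, MOI 1 PFU/cell; 72 h 37C; OneGlo luminescence after 5 min RT; norm. to buffer vs Salinomycin 10uM.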
FMDV inh = blocks foot and mouth disease virus; FMDV antiviral cell-based qHTS; Potency, µM (series often up to 57.9 µM), inactives show at the top dose activity change, negative = inhibition, actives largely listed as inhibitors; 410,000 compounds, 1.2% hits; AID 1159524; calls by dose curve; tested in HEK293T cells; further: read-out not given here; potency means the concentration at half of the fitted maximal effect; nearly all actives have a fitted effect of over 45% in size
VACV mCherry inh = inhibitors of vaccinia virus infection (mCherry reporter signal). Vaccinia virus mCherry reporter infection, fluorescence. Potency, µM (series often up to 36.5 µM), for inactives: at the top dose activity change, negative = inhibition, usual class: inhibitors. 310,000 compounds, 0.63% hits. AID 720579; calls by dose curve; tested in A549 cells; further: potency means the concentration at half of the fitted maximal effect; nearly all actives have a fitted effect of over 35% in size
Starred values were filed as active, the others as inactive; i = inactive; ? = inconclusive; . = no result given; [ ] = dose if it differs, or a comment. Unless noted, the call rests on the fitted dose curve; in most records, active means well fitted curve in the direction sought with a large enough effect; inconclusive means small, poorly fitted or top-dose-only effect, or another doubt; inactive means no such curve, though single readings can be large; an effect the other way counts as inactive or inconclusive. On the % scale 0 is the no-effect control and ±100 the full control effect.

SMILES	HCV inhibitor	VACV Venus inh	Giardia FBPA inh	HCMV inh	FMDV inh	VACV mCherry inh
O=C1CC(c2ccccc2)Sc2ccccc2N1Cc1ccc(F)cc1 (stereo not given)	.	15.1%	.	-29.8	?	2.5%
COc1ccc(CC(=O)N2CC(=O)Nc3ccc(F)cc3C2c2ccccc2)cc1 (stereo not given)	.	-10.0%	.	1.8	-7.3%	-7.0%
CC#C[C@]1(O)CC[C@H]2C3C=C(C)C4=CC(=O)C=C[C@]4(C)[C@H]3[C@@H](O)C[C@@]21C (stereo not given in full)	.	.	-13.7%	.	.	.
NS(=O)(=O)c1ccc(N/N=C2/CCCCC2C2CCCCC2)c([N+](=O)[O-])c1 (stereo not given)	?	15.8µM*	-8.8%	-32.9	?	20µM*
CCOC(=O)CN1C(=O)c2ccccc2Sc2ncccc21	10.7%	-11.6%	6.0%	?	9.7%	-9.7%
CC(=O)c1sc(NC(=O)CCS(=O)(=O)c2ccc(Cl)cc2)nc1C	1.12µM*	-9.1%	.	0.7	-12.3%	-20.7%
O=C(O)c1cc(NC(=O)c2cccc(F)c2)cc(NC(=O)c2cccc(F)c2)c1	25.3%	-9.0%	-0.1%	38.2	-3.4%	i
COc1ccc(CC(=O)NCc2ccc3c(c2)CCN3C(=O)c2ccc(Cl)cc2)cc1OC	.	?	.	-67.0*	?	-12.5%
Cc1ccc(C(C[N+](=O)[O-])c2c(N)n(C)c(=O)n(C)c2=O)cc1 (stereo not given)	12.8%	.	-0.5%	56.7	-0.5%	.
Cc1cc(N2CCN(c3nc(-c4ccc([N+](=O)[O-])cc4)cs3)CC2)c2ccccc2n1	6.31µM*	-18.1%	1.2%	-23.2	?	-23.6%
O=C1CC(c2ccc3c(c2)OCCO3)Oc2ccc([N+](=O)[O-])cc21 (stereo not given)	-3.8%	.	2.0%	-76.6*	?	.
CC(=O)N(CCC(Cc1ccccc1)c1ccc2c(c1)OCO2)Cc1ccc(Cl)cc1 (stereo not given)	11.2µM*	-20.0%	-5.4%	-32.6	?	-26.8%
Cc1cccc(-n2c(Cc3ccccc3)nnc2SCc2ccc([N+](=O)[O-])cc2)c1	?	-19.7%	-2.1%	-70.0*	-24.5%	-10.2%
CC(C)Cc1ccc(CN2CCCC(NC(=O)c3cccc(-n4cnnc4)c3)C2)cc1 (stereo not given)	?	-28.9%	0.1%	-60.2*	?	?
COc1ccc(-c2oc3ccccc3c(=O)c2O)cc1	.	.	9.9%	.	.	.
CCOc1cc(/C=N/NC(N)=S)cc(Br)c1OCc1ccccc1C	11.2µM*	.	-0.3%	.	-29.5%	.
O=C(c1cc2sccc2n1Cc1ccc(F)cc1)N1CCN(c2nc3ccccc3s2)CC1	3.16µM*	?	0.7%	?	?	?
O=C1c2cccnc2C(Nc2ccc(Cl)cc2)N1Cc1cccs1 (stereo not given)	3.0%	3.2%	-0.7%	-64.7*	-15.2%	-4.6%
CC(C)c1cccc(C(C)C)c1NC(=O)CN1CCCC1	5.1%	2.4%	0.0%	?	0.0%	-27.7%
COc1ccc2nc(N3CCN(C(=O)CS(=O)(=O)c4ccc(C)cc4)CC3)sc2c1	.	?	.	-64.2*	?	?
CC(C)=CCn1c2ccc(NC(=O)NCc3ccc(F)cc3)cc2c(=O)n1C	.	?	.	19.4	-8.7%	-27.2%
CC(C(c1ccc2c(c1)OCO2)c1c(N)n(C)c(=O)n(C)c1=O)[N+](=O)[O-] (stereo not given)	-3.4%	.	.	-62.8*	-15.0%	.
CC(NCC(O)COCCC12CC3CC(CC(C3)C1)C2)c1ccccc1 (stereo not given)	7.94µM*	.	5.8%	-98.4*	31.6µM*	.
O=C(NCc1ccco1)C1=COC2=NC(=O)N(Cc3ccccc3)CCN12	.	.	.	-8.3	.	.
CC(=O)NC(C(=O)O)C(C)(C)SN=O (stereo not given)	.	-3.4%	2.2%	.	6.2%	0.7%
O=C(O)c1ccc2c3n(nc2c1)-c1ccc(Cl)cc1CO3	54.8%	-18.6%	-4.8%	59.8	7.94µM*	i
CCCCn1c(N)c(N(Cc2ccccc2OC)C(=O)CCC(C)C)c(=O)[nH]c1=O	-3.3%	0.8%	.	5.4	4.6%	-3.7%
